Source: publication PMC5540273 (PLoS ONE, 2017)

Columns and labels:
Conditions in all cases: concentration: 1 μM, replicates: in singlicate; n = 1
ROCK1 = tested on: ROCK1
ROCK2 = tested on: ROCK2
ROS1 = tested on: ROS1
[1] = tested on: RPS6KA4(Kin.Dom.1-N-terminal)
[2] = tested on: RPS6KA4(Kin.Dom.2-C-terminal)
[3] = tested on: RPS6KA5(Kin.Dom.1-N-terminal)
[4] = tested on: RPS6KA5(Kin.Dom.2-C-terminal)
[5] = tested on: T1, RSK1(Kin.Dom.1-N-terminal)
T1 construct: gene RPS6KA1

[6] = tested on: T2, RSK1(Kin.Dom.2-C-terminal)
T2 construct: gene RPS6KA1

[7] = tested on: T3, RSK2(Kin.Dom.1-N-terminal)
T3 construct: gene RPS6KA3

[8] = tested on: T4, RSK2(Kin.Dom.2-C-terminal)
T4 construct: gene RPS6KA3

[9] = tested on: T5, RSK3(Kin.Dom.1-N-terminal)
T5 construct: gene RPS6KA2

[10] = tested on: T6, RSK3(Kin.Dom.2-C-terminal)
T6 construct: gene RPS6KA2

[11] = tested on: T7, RSK4(Kin.Dom.1-N-terminal)
T7 construct: gene RPS6KA6

[12] = tested on: T8, RSK4(Kin.Dom.2-C-terminal)
T8 construct: gene RPS6KA6

S6K1 = tested on: S6K1
SBK1 = tested on: SBK1
SGK2 = tested on: SGK2
SGK3 = tested on: SGK3
SGK = tested on: SGK
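Note: KINOMEscan kinase panel screen.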

Row | SMILES | %Inh (ROCK1) [%] | %Inh (ROCK2) [%] | %Inh (ROS1) [%] | %Inh [1] [%] | %Inh [2] [%] | %Inh [3] [%] | %Inh [4] [%] | %Inh [5] [%] | %Inh [6] [%] | %Inh [7] [%] | %Inh [8] [%] | %Inh [9] [%] | %Inh [10] [%] | %Inh [11] [%] | %Inh [12] [%] | %Inh (S6K1) [%] | %Inh (SBK1) [%] | %Inh (SGK2) [%] | %Inh (SGK3) [%] | %Inh (SGK) [%]
1 | Cc1cc(NCC(c2ccccc2)c2ccccc2)nc(NCc2ccc(C(F)(F)F)cc2)n1 [GW497681] | 0 | 23 | 0 | 0 | 0 | 0 | 1 | 0 | 6 | 0 | 4 | 0 | 1 | 0 | 28 | 0 | 0 | 0 | 6 | 0
2 | COc1ccc(Nc2nccc(-c3cccc(NC(=O)c4cc5cc(F)ccc5[nH]4)c3)n2)cc1 [GSK1229782] | 48 | 35 | 34 | 21 | 0 | 6 | 14 | 13 | 5 | 21 | 0 | 1 | 0 | 0 | 24 | 16 | 18 | 0 | 0 | 6
3 | CC(C)(C)c1ccc(C(=O)Nc2cn3cc(Cl)ccc3n2)cc1 | 0 | 0 | 0 | 7 | 5 | 0 | 0 | 0 | 20 | 26 | 28 | 0 | 23 | 45 | 22 | 0 | 0 | 6 | 0 | 8
4 | Cc1cc(-c2ccc3c(c2)CC[C@@H](N[C@@H](C)c2ccccc2)C3)cnc1N.Cl [GW412617] | 7 | 5 | 15 | 16 | 0 | 6 | 0 | 0 | 8 | 4 | 47 | 15 | 0 | 23 | 0 | 4 | 17 | 0 | 0 | 2
5 | Cc1cccc(-c2nc(Nc3cccc(C(N)=O)c3)c3ccccc3n2)n1 [GW876019] | 1 | 15 | 0 | 27 | 0 | 0 | 0 | 0 | 46 | 1 | 49 | 2 | 27 | 0 | 9 | 8 | 0 | 0 | 0 | 0
6 | O=C(Nc1n[nH]c2cc(-c3cccc(F)c3F)ccc12)C1CC1 [SB-733894] | 0 | 9 | 7 | 0 | 2 | 0 | 2 | 13 | 6 | 0 | 0 | 52 | 0 | 0 | 0 | 22 | 11 | 29 | 12 | 32
7 | Cc1ccc(C(=O)Nc2ccc(Nc3ccnc4cc(-c5ccccn5)ccc34)cc2O)cc1.Cl [GW440146] | 13 | 19 | 16 | 20 | 0 | 16 | 0 | 6 | 0 | 0 | 4 | 6 | 0 | 0 | 1 | 7 | 10 | 0 | 0 | 0
8 | Cn1cncc1-c1ccc2ncnc(Nc3ccc(OCc4ccccc4)cc3)c2c1 [GW320571] | 3 | 17 | 9 | 13 | 0 | 28 | 0 | 0 | 0 | 18 | 20 | 23 | 0 | 19 | 0 | 2 | 28 | 0 | 0 | 0
9 | Fc1cc(Cl)ccc1Nc1ccnc2cc(I)ccc12 [GW551191] | 2 | 17 | 0 | 10 | 0 | 13 | 0 | 8 | 50 | 11 | 32 | 0 | 0 | 0 | 87 | 4 | 19 | 4 | 0 | 8
10 | Cc1cccc(-c2cc(Nc3ccncc3)c3ccccc3n2)n1 [GSK223675] | 0 | 0 | 0 | 0 | 0 | 5 | 100 | 30 | 35 | 0 | 0 | 5 | 10 | 0 | 21 | 0 | 3 | 0 | 0 | 0
